In the supplement of paper PMC9433436:
± gives the standard deviation of the averaged measurements. In all, about 4,100 sequences were measured (“relative kcat/Km (krel) vs genomic leader AAAGAU”: median about 1.7, highest 2% from about 6.5 on). For the sample, the highest values were picked, then their nearest neighbours and some sequences at random.

Biological target: T1, E. coli RNase P holoenzyme (M1 P RNA + rnpA protein) (UniProt P0A7Y8)
T1 sequence: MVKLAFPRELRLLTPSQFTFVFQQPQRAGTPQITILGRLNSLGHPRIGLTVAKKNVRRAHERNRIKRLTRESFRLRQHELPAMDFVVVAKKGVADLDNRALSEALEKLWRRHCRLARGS
Test: relative kcat/Km (krel) vs genomic leader AAAGAU (relative (reference leader = 1)); higher = faster RNase P cleavage
Description: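 HTS-Kin: a pool of ptRNA-Met (21C construct) with all 4096 combinations of 5' leader nucleotides N(-6) to N(-1) was processed in vitro by E. coli RNase P (P RNA + rnpA/C5 protein) under multiple-turnover conditions at 37 C, pH 8, 17.5 mM MgCl2. Residual substrate was Illumina-sequenced at several fractions reacted, and relative kcat/Km (krel) was computed by internal competition kinetics, calibrated to the genomic leader (AAAGAU = 1). The listed hexamer is the varied N(-6)..N(-1) leader (DNA letters), and it sits between a fixed 5' stem-loop flank (GCAUGCACGAAAGUGCGUGCUAUGAA) and the mature tRNA-Met starting GGCUACGUAGCUCAGUUGG. Two technical replicates are averaged.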

[1] = fraction of substrate reacted: ~9-10% (9.79% repeat 1, 9.1% repeat 2)
[2] = fraction of substrate reacted: ~13-16% (15.68% repeat 1, 13.17% repeat 2)
[3] = fraction of substrate reacted: ~26-29% (28.66% repeat 1, 26.4% repeat 2)

| Sequence | relative kcat/Km [1] | relative kcat/Km [2] | relative kcat/Km [3] |
| --- | --- | --- | --- |
| CTTCTT | 2.75 ± 1.4 | 3.05 ± 0.55 | 3.45 ± 0.96 |
| GAAGAT | 1.93 ± 1.7 | 1.36 ± 0.085 | 1.34 ± 0.35 |
| CTTCAG | – | 1.26 ± 0.073 | 2.21 ± 0.1 |
| CGATAT | 3.51 ± 0.4 | 5.17 ± 2.6 | 6.68 ± 3 |
| GGCGCG | – | 0.4496 ± 0.0012 | 1.37 ± 0.14 |
| TGGAGT | – | – | 1.17 ± 1.1 |
| AACTTC | 3.37 ± 1.2 | 3.49 ± 0.17 | 4.33 ± 1.5 |
| GCGTCC | 1.32 ± 0.099 | 1.73 ± 0.52 | 2.64 ± 0.41 |
| TAGTAC | 4.35 ± 1.3 | 5.28 ± 0.82 | 7.85 ± 3.4 |
| ATCTGC | 3.18 ± 0.4 | 3.94 ± 1.9 | 6.13 ± 3 |
| CGCATT | 2.39 ± 0.24 | 2.95 ± 0.92 | 4.66 ± 2 |
| ATCGAA | 3.16 ± 0.35 | 5.71 ± 1.4 | 8.19 ± 3.6 |
| CTATGT | 0.766 ± 0.47 | 1.38 ± 0.98 | – |
| GGGTGC | 0.876 ± 0.24 | 0.837 ± 0.025 | 1.04 ± 0.35 |
| GTCAGT | – | – | 2.53 ± 2.2 |
| TTGTCG | – | – | 1.07 ± 0.3 |
| TCCTGG | 0.344 ± 0.27 | 0.715 ± 0.34 | 1.15 ± 1.1 |
| TATTAG | 2.38 ± 2.3 | 2.95 ± 0.03 | 4.43 ± 1.4 |
| CACGCA | 2.14 ± 0.48 | 3.31 ± 1.5 | 4.91 ± 1.6 |
| AATTAT | 3.11 ± 0.81 | 4.75 ± 0.82 | 5.76 ± 2.3 |
| ATTTAC | 4.31 ± 1.7 | 4.75 ± 0.58 | 6.43 ± 2.2 |
| AAATTC | 2.35 ± 1.4 | 1.98 ± 0.19 | 2.34 ± 0.6 |
| CGCTAG | 2.34 ± 1.3 | 2.43 ± 1 | 3.4 ± 0.31 |
| GATTAT | 3.36 ± 0.24 | 4.67 ± 0.86 | 7.25 ± 3.7 |
| GCGCAT | 1.99 ± 0.76 | 2.09 ± 1.1 | 3.07 ± 1.8 |

| Sequence | relative kcat/Km [1] | relative kcat/Km [2] | relative kcat/Km [3] |
| --- | --- | --- | --- |
| GCCGAC | 2.64 ± 1.3 | 3.49 ± 0.69 | 5.36 ± 2.2 |
| TACCAG | 2.73 ± 1.4 | 2.64 ± 1.1 | 4.81 ± 1.2 |
| GACTCC | 3.31 ± 0.62 | 4.26 ± 0.76 | 5.61 ± 2 |
| AGTCGA | 2.68 ± 0.35 | 3.65 ± 1.2 | 5.59 ± 2 |
| ACAGTG | – | – | 0.981 ± 0.72 |
| CCCAAC | 2.26 ± 0.55 | 2.15 ± 0.29 | 3.75 ± 1.1 |
| CTCCGC | 3.56 ± 0.068 | 4.98 ± 1.7 | 6.8 ± 2.7 |
| GACTTA | 3.03 ± 0.62 | 4.15 ± 0.96 | 5.78 ± 2.2 |
| AGTTCG | – | 0.601 ± 0.24 | 1.95 ± 0.2 |
| ACAGAT | 0.729 ± 0.034 | 1.48 ± 0.42 | 1.88 ± 0.26 |
| GGCGAT | 1.24 ± 0.38 | 1.52 ± 0.5 | 2.32 ± 0.83 |
| TAGTAA | 3.7 ± 0.66 | 4.78 ± 0.65 | 6.72 ± 3 |
| TTTTAA | 4.32 ± 1.7 | 4.88 ± 0.61 | 6.68 ± 2.5 |
| GGATAA | 1.77 ± 0.4 | 2.37 ± 0.4 | 2.82 ± 1.2 |
| ATCACC | 3.18 ± 0.62 | 3.68 ± 1 | 5.67 ± 2 |
| TATGTG | – | – | 0.506 ± 0.12 |
| GTGCAC | 1.19 ± 0.29 | 1.29 ± 0.18 | 1.98 ± 0.6 |
| TACTGT | 0.799 ± 0.45 | 1.56 ± 1.4 | 1.19 ± 0.64 |
| CGCTAA | 3.07 ± 0.43 | 3.99 ± 1.2 | 5.96 ± 2.3 |
| TCCAAC | 3.85 ± 2 | 4.11 ± 0.11 | 5.77 ± 1.9 |
| GGTCTT | – | 1.32 ± 0.41 | 1.72 ± 0.37 |
| CCAGCA | 1.37 ± 0.54 | 0.452 ± 0.45 | 0.927 ± 0.46 |
| CAGTCA | 1.56 ± 0.78 | 1.64 ± 1.4 | 2.56 ± 1.5 |
| TTGCGG | 0.933 ± 0.76 | 0.256 ± 0.11 | 1.14 ± 0.22 |
| TTAGAA | 2.72 ± 1.5 | 2.61 ± 0.03 | 3.57 ± 1.4 |

| Sequence | relative kcat/Km [1] | relative kcat/Km [2] | relative kcat/Km [3] |
| --- | --- | --- | --- |
| TTCGCA | 4.21 ± 0.84 | 6.08 ± 1.7 | 8.75 ± 3.8 |
| CCCTCA | 2.47 ± 1.3 | 3.63 ± 0.37 | 3.95 ± 0.28 |
| CTTTAG | 2.44 ± 1.3 | 2.14 ± 0.24 | 3.51 ± 0.57 |
| GTTTAT | 3.69 ± 0.5 | 5.18 ± 1.8 | 8 ± 3.7 |
| TACAGC | 3.82 ± 2 | 4.94 ± 0.45 | 6.84 ± 2.6 |
| GCCATC | 2.88 ± 0.72 | 3.43 ± 1.3 | 4.62 ± 1.3 |
| GGATAT | 1.83 ± 0.13 | 2.63 ± 0.49 | 3.4 ± 1.9 |
| GGCCAC | 0.682 ± 0.091 | 1.39 ± 0.35 | 2.65 ± 0.59 |
| AATCAC | 2.09 ± 1.1 | 2.63 ± 0.078 | 4.12 ± 1.3 |
| TGTCAA | 3.03 ± 1.6 | 3.56 ± 0.18 | 5.75 ± 2.1 |
| TCCATA | 4.06 ± 1.5 | 4.66 ± 0.32 | 6.71 ± 2.6 |
| ATCAGT | – | 1.79 ± 1.8 | 2.19 ± 2.2 |
| GGTCAA | 0.981 ± 0.11 | 1.45 ± 0.14 | 1.83 ± 1.1 |
| GGCGCC | 2.72 ± 2.1 | 2.21 ± 0.42 | 3.06 ± 0.78 |
| TTGTTC | 1.96 ± 0.092 | 2.08 ± 0.17 | 3.27 ± 1.5 |
| TTTGAT | 0.799 ± 0.12 | 1.01 ± 0.025 | 1.39 ± 0.26 |
| CTCTTG | 2.31 ± 1.9 | 1.64 ± 0.35 | 3.11 ± 0.5 |
| GACACG | – | 1.39 ± 0.034 | 2.6 ± 0.37 |
| TGAAAG | – | 1.15 ± 0.57 | 2.65 ± 0.8 |
| TTTCAT | 4.15 ± 1.4 | 5.11 ± 0.89 | 7.53 ± 3.4 |
| CTACAC | 2.87 ± 1.7 | 3 ± 0.59 | 4.74 ± 1.4 |
| AGAGGG | – | – | 0.989 ± 0.85 |
| TCGGGC | – | – | 1.18 ± 0.74 |
| GGATCA | 0.973 ± 0.2 | 1.04 ± 0.42 | 1.53 ± 0.71 |
| CTCCTC | 3 ± 1.3 | 3.49 ± 0.19 | 4.95 ± 1.7 |

| Sequence | relative kcat/Km [1] | relative kcat/Km [2] | relative kcat/Km [3] |
| --- | --- | --- | --- |
| ATCCCG | 1.67 ± 1.4 | 0.83 ± 0.4 | 1.86 ± 0.023 |
| CTTAGC | 2.96 ± 1.3 | 3.29 ± 1.3 | 3.62 ± 0.95 |
| CACTCT | 3.97 ± 1.4 | 4.52 ± 0.75 | 6.37 ± 2.3 |
| CTATAA | 3.33 ± 1.3 | 3.72 ± 0.51 | 4.92 ± 1.3 |
| CGAAGA | 1.79 ± 0.84 | 2.39 ± 1 | 3.52 ± 0.96 |
| TCATCG | 1.66 ± 1.1 | 0.943 ± 0.074 | 1.96 ± 0.15 |
| AGTTAG | 2.06 ± 1.1 | 2.34 ± 0.29 | 4.77 ± 1.3 |
| ATTACC | 1.64 ± 0.48 | 1.65 ± 0.26 | 2.21 ± 0.71 |
| AACCGA | 2.67 ± 0.52 | 3.23 ± 0.34 | 4.66 ± 1.2 |
| ATCAAT | 3.19 ± 0.91 | 4.2 ± 0.86 | 6.65 ± 3.1 |
| ATCGCC | 4.35 ± 0.56 | 5.34 ± 2 | 7.69 ± 3 |
| GTTCAC | 3.88 ± 0.89 | 4.82 ± 0.92 | 6.76 ± 2.6 |
| TTAGTG | – | – | 0.934 ± 0.09 |
| CGGATT | – | – | 0.799 ± 0.34 |
| TGTTCC | 2.41 ± 1.7 | 3.08 ± 0.79 | 3.89 ± 1.1 |
| ATAACT | 1.28 ± 0.37 | 1.21 ± 0.2 | 1.79 ± 0.75 |
| TTCACC | 3.91 ± 1.2 | 5.63 ± 0.6 | 8.13 ± 3 |
| CTTTTA | 2.68 ± 0.65 | 2.79 ± 0.91 | 3.18 ± 1.2 |
| AACTAG | 3.36 ± 2.5 | 2.8 ± 0.61 | 3.95 ± 1.3 |
| AGCCGC | 3.07 ± 1.3 | 2.5 ± 0.098 | 4.02 ± 1.1 |
| CTTAGA | 3.03 ± 0.85 | 3.18 ± 0.44 | 4.79 ± 1.7 |
| TTCCAC | 5.3 ± 2 | 6.51 ± 1.3 | 9.46 ± 4.2 |
| CTTCAT | 4.07 ± 1.5 | 4.78 ± 0.63 | 6.67 ± 2.6 |
| TTCTTA | 4.55 ± 1.2 | 5.9 ± 0.59 | 7.98 ± 3.2 |
